According to PubChem BioAssay AID743110 (Vanderbilt Specialized Chemistry Center, 2013):
Measured potencies and affinities stand elsewhere. Activity calls are given as the source filed them.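 How the source made its calls: active means Blocks human M5 receptor in a calcium assay, with half-maximal inhibiting concentration under 10 µM; inactive means the rest.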

target: Muscarinic acetylcholine receptor M5 (Homo sapiens) (UniProt P08912); experiment: inhibition of ACh-evoked human M5 signalling – cell-based, CHO-K1 hM5, Fluo-4 calcium flux, ACh EC80, dose response (AID 743110); conditions: series mostly up to 30 µM
Sequence (P08912 whole entry, looked up): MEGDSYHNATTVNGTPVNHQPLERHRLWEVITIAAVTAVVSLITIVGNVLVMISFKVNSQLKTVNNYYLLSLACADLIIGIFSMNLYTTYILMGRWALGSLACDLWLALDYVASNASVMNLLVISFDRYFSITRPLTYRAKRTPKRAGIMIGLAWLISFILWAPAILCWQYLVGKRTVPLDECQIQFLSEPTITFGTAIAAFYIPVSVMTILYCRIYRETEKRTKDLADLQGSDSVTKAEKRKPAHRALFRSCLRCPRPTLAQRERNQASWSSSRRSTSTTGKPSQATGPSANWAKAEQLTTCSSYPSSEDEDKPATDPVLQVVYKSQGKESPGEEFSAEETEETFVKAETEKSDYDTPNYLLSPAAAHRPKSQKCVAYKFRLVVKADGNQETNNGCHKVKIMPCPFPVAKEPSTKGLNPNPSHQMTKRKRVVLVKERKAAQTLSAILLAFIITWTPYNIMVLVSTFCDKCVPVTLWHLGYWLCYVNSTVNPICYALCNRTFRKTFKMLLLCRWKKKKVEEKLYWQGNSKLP

outcome, inactive:
CC(=O)c1cccc(OCc2cccc(C(=O)N(C)C(C)c3ccccn3)c2)c1 (stereo not given)
CC(c1ccccn1)N(C)C(=O)c1cc(COc2cccc(Br)c2)on1 (stereo not given)
CC(=O)c1cccc(N(Cc2cc(C(=O)N(C)C(C)c3ccccn3)no2)C(=O)c2ccccc2)c1 (stereo not given)
CC(=O)c1cccc(OCc2ccc(C(=O)N(C)C(C)c3ccccn3)cc2)c1 (stereo not given)
CC(=O)c1cccc(OCc2cc(C(=O)NC(C)c3ccccn3)no2)c1 (stereo not given)
